From PubChem BioAssay (NCI) come the findings set out here.

Assay [1] is described as follows: NCI Yeast Anticancer Drug Screen. Data for the rad50 strain (AID 155).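 Note: 0% = growth of vehicle-only cultures of the same strain.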 As to conditions: S. cerevisiae rad50 strain growth inhibition; at 50.0 µM; active compounds read high. In a few lines:
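Yeast carrying a defined DNA repair defect were exposed to test compounds, and growth was compared with vehicle-treated controls to give percent inhibition.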

Assay [2] can be described thus: NCI Yeast Anticancer Drug Screen. Data for the mec2-1 strain (AID 157). Conditions: S. cerevisiae mec2-1 strain, at 50.0 µM, active compounds read high. Summed up:
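Cells of the genetically defined mec2-1 yeast strain are incubated with test compound. Inhibition of growth is calculated against vehicle-treated controls.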

A short description of assay [3]: NCI Yeast Anticancer Drug Screen. Data for the sgs1 mgt1 strain (AID 161).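 Note: 0% = growth of cultures given vehicle only.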 Conditions: S. cerevisiae sgs1 mgt1 strain, at 50.0 µM, active compounds read high. Summed up:
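Mutant yeast exposed to compound; growth scored against vehicle-only wells.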

Assay [4] can be described thus: NCI Yeast Anticancer Drug Screen. Data for the cln2 rad14 strain (AID 165).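 Note: 0% = growth equal to vehicle treated cultures.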 Conditions: S. cerevisiae cln2 rad14 strain, at 50.0 µM, active compounds read high. Summed up:
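The screen exposed genetically defined yeast (cln2 rad14) to test compounds and scored growth inhibition relative to vehicle-treated controls.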

A short description of assay [5]: NCI Yeast Anticancer Drug Screen. Data for the bub3 strain (AID 167). As to conditions: S. cerevisiae bub3 mutant strain, at 50.0 µM, active compounds read high. Summed up:
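Compounds were applied to a genetically altered yeast strain carrying a cell-cycle control defect. Growth inhibition was scored against vehicle-treated controls.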

A short description of assay [6]: NCI Yeast Anticancer Drug Screen. Data for the mlh1 rad18 strain (AID 175). As to conditions: S. cerevisiae mlh1 rad18 strain growth inhibition; at 50.0 µM; active compounds read high. In a few lines:
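Compound-treated yeast growth, normalised to vehicle controls. Strain bears defined DNA repair mutations.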

Molecules are shown by their SMILES. The panel holds about 79,000 compounds, 15% with a hit somewhere; the sample as a whole holds those more often. Values without a mark were called inactive. Activity calls are given as the source filed them. Cut-off read from the data, not from the text of the source: active = growth inhibition above about 70%; inactive = the rest.

Take `CC(=O)OCCC(OC(C)=O)c1ccccn1` (stereo not drawn): the growth inhibition in assay [1] was -13.9%; in assay [2] it was -13.1%; in assay [3], -9.1%; in assay [4], -2.95%; in assay [5], 3.95%; in assay [6], -18.6%.

Turning to `C#Cc1cccc(N=Cc2cc(Cl)cc(C)c2O)c1`, the growth inhibition in assay [1] was 16.1%; in assay [2], 10.8%; in assay [3] it was 36.5%; in assay [4] it was 10.1%; in assay [5], 37.7%; in assay [6], 33.7%.

With `C=C(C)CC(O)CCCCC` (stereo not drawn), the growth inhibition was 15.1% in assay [1]; -5.85% in assay [2]; 19.7% in assay [3]; -33.9% in assay [4]; 17.3% in assay [5]; -13.3% in assay [6].

Take `COc1ccc(/C(C)=N/N=C(\C)c2ccc(OC)cc2)cc1`: the growth inhibition in assay [1] is 7.45%; in assay [2], -28.1%; in assay [3], 32.3%; in assay [4], 12.3%; in assay [5] it was 17.1%; in assay [6], 13.6%.

Regarding `Cc1ccc(S(=O)(=O)OCC2OCOC2C2OCOC2CI)cc1` (stereo not drawn), the growth inhibition in assay [1] was 12.2%; in assay [2] it was 3%; in assay [3], 2.6%; in assay [4], -9.9%; in assay [5], 10.1%; in assay [6], 13.2%.

As for `CC(=O)c1cc2cc(Br)ccc2oc1=O`, the growth inhibition was 13.5% in assay [1]; 18% in assay [2]; 16.2% in assay [3]; 24.9% in assay [4]; 14.4% in assay [5]; 23.6% in assay [6].

For `CC(C)n1c(=O)nc(-c2ccccc2)c2cc3c(cc21)OCO3`, the growth inhibition in assay [1] was 27.3%; in assay [2], 18.8%; in assay [3] it was 51.4%; in assay [4], 7%; in assay [5], 47.9%; in assay [6], 8.65%.

For the compound `CC(N)c1ccc(OCCOc2ccc(C(C)(C)CC(C)(C)C)cc2)cc1` (stereo not drawn), the growth inhibition is 98.9% (active) in assay [1]; 99% (active) in assay [2]; 42.7% in assay [3]; 97.7% (active) in assay [4]; 98.9% (active) in assay [5]; 99% (active) in assay [6].

On to `CCOc1ccc(C(C)(C)c2cc3c(cc2OC)OCO3)cc1`, for which the growth inhibition is -16.2% in assay [1]; -27.8% in assay [2]; -39.9% in assay [3]; -24.8% in assay [4]; -21.9% in assay [5]; -6.45% in assay [6].

Take `COc1ccc(CCc2nccn2C)cc1OC`: the growth inhibition in assay [1] is -69.3%; in assay [2], -54.9%; in assay [3] it was -34.7%; in assay [4], -16.4%; in assay [5], -7.95%; in assay [6], -32.2%.

For `O=C(CBr)OCCC1CCCCC1`, the growth inhibition is 49.2% in assay [1]; 4.7% in assay [2]; 47.9% in assay [3]; -36.5% in assay [4]; 3.05% in assay [5]; 32.5% in assay [6].

Take `CCO/C=C(/C#N)C(=O)OCC`: the growth inhibition is -6.8% in assay [1]; -11.9% in assay [2]; -20.3% in assay [3]; -27.6% in assay [4]; -14.3% in assay [5]; 0.85% in assay [6].

As to `Cc1nc(SCC(=O)Nc2ccc(Cl)cc2)c2sc(=S)n(-c3ccccc3)c2n1`, the growth inhibition in assay [1] is -14.2%; in assay [2], 4.6%; in assay [3], -1.25%; in assay [4], 2.35%; in assay [5], -4.4%; in assay [6], 5.4%.

Take `O=C(O)c1ccc(C2COc3ccc(Cl)cc3C2)cc1` (stereo not drawn): the growth inhibition is -10.8% in assay [1]; -19.8% in assay [2]; -23.8% in assay [3]; 4.7% in assay [4]; -19.2% in assay [5]; -24.2% in assay [6].

As for `N#CC(CC(=O)c1ccccc1)c1ccc(Cl)cc1` (stereo not drawn), the growth inhibition in assay [1] was 1%; in assay [2], 4.45%; in assay [3], -6.7%; in assay [4] it was -79.2%; in assay [5], 41.4%; in assay [6] it was -13.7%.

On to `O=C1OCCN1N1C(=O)CC2(CCN(Cc3ccccc3)CC2)C1=O`, for which the growth inhibition is -10.8% in assay [1]; 3% in assay [2]; -0.95% in assay [3]; 1.15% in assay [4]; 0.25% in assay [5]; -17.8% in assay [6].

For `O=S(=O)(O)CC(NCc1ccccc1)c1ccccc1` (stereo not drawn), the growth inhibition in assay [1] was -28.9%; in assay [2], -0.45%; in assay [3], -19.6%; in assay [4], -36.9%; in assay [5], 13.8%; in assay [6], -5%.

With `Nc1ccc[nH]c1=O`, the growth inhibition in assay [1] was 15.7%; in assay [2], 4%; in assay [3], 19.6%; in assay [4], 8.8%; in assay [5] it was 20.7%; in assay [6], -12.4%.

For `O=c1/c(=C/c2ccccc2F)sc2nc3ccccc3n12`, the growth inhibition is -2.85% in assay [1]; -11.3% in assay [2]; 12.2% in assay [3]; 29% in assay [4]; 21.1% in assay [5]; 12.3% in assay [6].

`COC(=O)c1[nH]c(=O)[nH]c(=S)c1N`: the growth inhibition in assay [1] was 7.75%; in assay [2], 21%; in assay [3], -10.6%; in assay [4], -20.6%; in assay [5], -17.8%; in assay [6] it was -15.8%.

Regarding `C[C@@H]1O[C@]2(O)[C@@H]3CCCN3S(=O)(=O)CCN2C1=O`, the growth inhibition in assay [1] is 2.1%; in assay [2], -21.6%; in assay [3] it was -16.9%; in assay [4] it was 17.7%; in assay [5] it was -11.3%; in assay [6] it was -17.1%.

For `CC1=C(C(=O)Nc2ccc([N+](=O)[O-])cc2)C(c2ccc3c(c2)OCO3)C(C(=O)Nc2ccc([N+](=O)[O-])cc2)=C(C)N1`, the growth inhibition in assay [1] was 8.65%; in assay [2], 15.3%; in assay [3] it was 21.6%; in assay [4] it was 24.4%; in assay [5], 10.2%; in assay [6], 7.05%.

On to `O=C(Nc1ccccc1)c1nccc2ccccc12`, for which the growth inhibition in assay [1] was 1.45%; in assay [2], 13%; in assay [3], -6.45%; in assay [4] it was -17.1%; in assay [5] it was 9.4%; in assay [6], -3.95%.

Turning to `CCOc1ccc2nc(/C=C/c3ccccc3)ccc2c1`, the growth inhibition in assay [1] was 13.9%; in assay [2], -3.65%; in assay [3] it was 13.8%; in assay [4], -3.75%; in assay [5], 9.85%; in assay [6], 14.8%.

With `COc1ccc2cc(-c3ccc(OC)c(OC)c3)c(=O)oc2c1`, the growth inhibition was -12.4% in assay [1]; -9.9% in assay [2]; -7.65% in assay [3]; -8.9% in assay [4]; -7.15% in assay [5]; -18.2% in assay [6].

Consider `CCCCc1c(O)c(N=NC(N)=S)c2ccccc2c1O`, for which the growth inhibition in assay [1] was 14.9%; in assay [2], 8.45%; in assay [3] it was 36.8%; in assay [4], -22.1%; in assay [5] it was 32.6%; in assay [6], 43.5%.

With `CC(C)OC(=O)N1CCCC1`, the growth inhibition is 12% in assay [1]; 13.8% in assay [2]; 6.05% in assay [3]; -20% in assay [4]; 13.9% in assay [5]; -17.4% in assay [6].

Regarding `O=C(CN1C(=O)CC(NC(=O)OCc2ccccc2)C1=O)NCC(=O)Oc1ccc([N+](=O)[O-])cc1` (stereo not drawn), the growth inhibition was 31.6% in assay [1]; 20.9% in assay [2]; 26.9% in assay [3]; 7.7% in assay [4]; 4% in assay [5]; 22.1% in assay [6].

Regarding `CCOc1ccc2nc(N=NC(C(C)=O)C(C)=O)sc2c1`, the growth inhibition in assay [1] is 26.9%; in assay [2], 9.8%; in assay [3] it was 1.3%; in assay [4], 14.1%; in assay [5], 5.55%; in assay [6], 15.9%.

With `CCOC(=O)c1ccc(NC(=O)Oc2ccc(SC)cc2)cc1`, the growth inhibition was 8.2% in assay [1]; -5.25% in assay [2]; 0.4% in assay [3]; 8.95% in assay [4]; 23.4% in assay [5]; 6.9% in assay [6].

Take `CCOC(=O)NC(=O)c1cn(CCCCCCOC(=O)NCCCCCCNC(=O)OCCCCCCn2cc(C(=O)NC(=O)OCC)c(=O)[nH]c2=O)c(=O)[nH]c1=O`: the growth inhibition in assay [1] is 32%; in assay [2], 14.6%; in assay [3], 27.8%; in assay [4], 28.8%; in assay [5], 13.4%; in assay [6] it was 28.4%.

In the case of `O=C(NCCCc1ccccc1)Nc1ccccc1`, the growth inhibition was 16.4% in assay [1]; -0.65% in assay [2]; -8.05% in assay [3]; -10.4% in assay [4]; -1.35% in assay [5]; 3.45% in assay [6].

On to `S=C1NCCN1c1ccc(Cl)cc1`, for which the growth inhibition in assay [1] was -16.4%; in assay [2], -16.1%; in assay [3] it was -20.4%; in assay [4], -21.8%; in assay [5], -30.5%; in assay [6] it was 5.55%.

Take `Cc1ccc([N+](=O)[O-])cc1NC(=O)NCCCl`: the growth inhibition in assay [1] is -11.1%; in assay [2], 4.55%; in assay [3] it was 5.5%; in assay [4], -1%; in assay [5], -11.1%; in assay [6] it was -9.05%.

With `COc1cnnc2ccccc12`, the growth inhibition in assay [1] was 12.8%; in assay [2] it was 3.2%; in assay [3] it was 4.6%; in assay [4], -2.35%; in assay [5], -0.9%; in assay [6], 14.3%.

On to `CCc1ccc(S(N)(=O)=O)cc1`, for which the growth inhibition in assay [1] was 11.1%; in assay [2], -4.1%; in assay [3], -16.3%; in assay [4], -24.6%; in assay [5], -7%; in assay [6] it was -168%.

Consider `CCOC(=O)c1ccc(C(=O)OCC)n1-c1cc2cc(c1)CSCc1cc(cc(-n3c(C(=O)OCC)ccc3C(=O)OCC)c1)CSC2`, for which the growth inhibition in assay [1] is -26.2%; in assay [2] it was -30.1%; in assay [3], -20.9%; in assay [4], 16.6%; in assay [5], -13.8%; in assay [6] it was -5.15%.

In the case of `COc1ccc(Cl)cc1NC(C)=O`, the growth inhibition is 5.1% in assay [1]; 8.1% in assay [2]; 5.2% in assay [3]; 7.25% in assay [4]; 3.7% in assay [5]; -7.65% in assay [6].
